# Reference: article PMC4552634, “A New Set of Chemical Starting Points with Plasmodium falciparum Transmission-Blocking Potential for Antimalarial Drug Discovery” (PLoS ONE, 2015)
# About 3,200 (25%) of roughly 13,000 compounds showed an effect of 50% or more. This is one part of the list.
# Test system: P. falciparum stage V gametocytes
# Design: BacTiter-Glo ATP luminescence viability of purified stage V gametocytes in 384-well plates, per cent inhibition versus DMSO
# Conditions: 48 h, 5 µM; inhibitor
row,SMILES,% Inhibition
1,OCCn1c(CNCCCNc2nc3ccccc3[nH]2)cc2c(Cl)cc(Cl)cc21 [TCMDC-140142],2.661%
2,O=C(NC1CCN(Cc2ccccc2)CC1)c1ccc(-c2nc3cc4ccccc4cc3[nH]2)s1 [TCMDC-140122],18.76%
3,COc1ccc2nccc([C@@H](O)CN3CCC(NC(=O)C(c4cc5ccccc5o4)N4CCN(C(c5ccccc5)c5ccccc5)CC4)CC3)c2c1 (stereo partly drawn) [TCMDC-140990],16.51%
4,COc1cc(NC(=O)N2CCc3ccc(OCCN(C(C)C)C(C)C)cc32)cc(C(F)(F)F)c1 [TCMDC-140251],48.14%
5,CC(C)c1ccc(NC(=S)NN=Cc2ccccn2)cc1 [TCMDC-125520],108.1%
6,OC(CNc1ccnc(Nc2cccc(OCCCN3CCOCC3)c2)n1)c1ccccc1 (stereo not drawn) [TCMDC-136465],23.11%
7,O=C(Nc1ccccc1Oc1ccccc1)NC1CCN(c2ccnc3cc(Cl)ccc23)C1 (stereo not drawn) [TCMDC-133401],-4.379%
8,COc1cccc(-c2csc(C(=O)NC3CCCCN(Cc4ccc(C(C)(C)C)cc4)C3)c2)c1 (stereo not drawn) [TCMDC-134469],-86.38%
9,O=C(Nc1ccc(Cl)c(-c2nc3ccccc3[nH]2)c1)c1ccc(-c2ccc(Cl)cc2)o1 [TCMDC-125599],-11.96%
10,O=[N+]([O-])c1ccc(-n2nc(-c3cccnc3)n(Cc3ccco3)c2=S)c(Cl)c1 [TCMDC-135132],83.46%
11,COc1cc2nc(NCCc3ccccc3)nc(NCc3ccc(C#N)cc3)c2cc1OC [TCMDC-135300],97.53%
12,COc1cc(NC(=O)c2nn(CCCN3CCC4(CC3)C(=O)NCN4c3ccccc3)cc2-c2ccc(Cl)c(Cl)c2)cc(OC)c1OC [TCMDC-141726],-40.66%
13,CC(C)(C)c1ccc(NC(=O)c2cccc(CN3CCCN(Cc4ccsc4)CC3)c2)cc1 [TCMDC-135992],-46.34%
14,CS(=O)(=O)NCCCNCc1ccc(-c2ccc(-c3nc4ccc(F)cc4[nH]3)s2)cc1 [TCMDC-133084],18.31%
15,Nc1ncc(-c2ccc3ncccc3c2)c(N)n1 [TCMDC-133421],0.5405%
16,COc1cc(Nc2nc(N)n(C(=O)c3ccc4c(c3)OCO4)n2)cc(OC)c1OC [TCMDC-136737],-65.07%
17,c1ccc(C(OCCC2CCN(Cc3cccnc3)CC2)c2ccccc2)cc1 [TCMDC-136045],0.3767%
18,CCCNCc1ccc(-c2ccc(CN(CCOC)C(=O)c3ccc([N+](=O)[O-])c(C)c3)cc2)nc1 [TCMDC-141544],54.62%

row,SMILES,% Inhibition
1,Cc1ccc(/C=C/C(=O)NCCCCCN2CCN(C(=O)Nc3ccc(Cl)c(C(F)(F)F)c3)CC2)cc1 [TCMDC-136099],10.82%
2,CN(c1ccc(NC(=O)Nc2cc(C(F)(F)F)ccc2F)cc1)c1ccnc(NCCN2CCOCC2)n1 [TCMDC-141590],51.14%
3,OC(CNC1CCCCCCC1)c1ccc(Cl)c(Cl)c1 (stereo not drawn) [TCMDC-141991],-9.212%
4,CCOC(=O)C(C#N)NC(=O)C=Cc1ccccc1 (stereo not drawn) [TCMDC-131634],-4.008%
5,[O-][s+]1c(Cl)c(-c2ccc(Cl)cc2)c2ccc(Cl)cc21 (stereo not drawn) [TCMDC-124011],120.8%
6,FC(F)(F)c1ccc2nc(-c3cccc(-c4ccc(CNCc5ccccc5)cc4)c3)[nH]c2c1 [TCMDC-132712],-50.86%
7,CCCNCc1ccc(-c2ccc(CN(CCOC)C(=O)c3ccco3)cc2)nc1 [TCMDC-141535],89.84%
8,Cc1cccc(OCC2CCN(c3ncc(C(=O)NC4CC4)cc3Cl)CC2)c1 [TCMDC-134058],0.6256%
9,COc1ccccc1CCNc1nc(C)cc(N[C@@H](Cc2ccccc2)C(=O)NCCOc2ccccc2)n1 [TCMDC-134862],100.5%
10,OC(c1ccc2ccccc2c1)C1CN(CCc2ccccc2)CCC1(O)c1ccccc1 (stereo not drawn) [TCMDC-131995],4.082%
11,O=C(N[C@@H](Cc1ccccc1)C(=O)NC1CCCCC1)c1ccc(O)c(-c2cccc(C(F)(F)F)c2)c1 [TCMDC-140809],50.49%
12,Cc1ccc2nc(N(CCCn3ccnc3)C(=O)C=Cc3cccs3)sc2c1 [TCMDC-124927],1.025%
13,Cc1cc(OCCCN2CCC(NS(=O)(=O)c3cccc(Br)c3)C2)c2ccccc2n1 (stereo not drawn) [TCMDC-136283],-24.53%
14,Cc1noc(C)c1-c1ccc2c(Nc3ccc(C(F)(F)F)cc3)c(C(N)=O)cnc2c1.Cl [TCMDC-136019],23.08%
15,CC(Cc1ccc(CSC(C)C)cc1)NCC(O)c1cccc(Cl)c1 (stereo not drawn) [TCMDC-131525],23.17%
16,O=C(Nc1cccc(CN2CCCN(Cc3ccccc3)CC2)c1)c1ccc(-c2ccccc2)cc1 [TCMDC-134589],-25.71%
17,CC1(C)OC[C@]2(C)[C@@H](CC[C@]3(C)C4=CC(=O)CCC4CC[C@@H]23)O1 (stereo partly drawn) [TCMDC-137379],35.88%
18,Cc1cccc2[nH]c(-c3cccc(-c4cccc(NC(=O)Nc5ccc(Cl)cc5)c4)c3)nc12 [TCMDC-133179],-25.81%
